Measured values reported in PubChem BioAssay AID1117267 (The Scripps Research Institute Molecular Screening Center, 2014).
Among all 92,000 compounds or so, about 1,200 (1.3%) were called active. This excerpt belongs to a sample that is enriched for actives. Unmarked numbers belong to inactive results.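 Rule for the calls: active = activation above the mean of all tested compounds plus 3 SD (cut at about 9.5% in these data); inactive = the rest.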

assay: compounds raising TTR promoter-driven luciferase – cell-based, luminescence, SH-SY5Y, TTR promoter Gaussia luciferase, primary screen (AID 1117267); details: at 16.7 µM, stronger effect = higher value, 100% = recombinant luciferase protein wells;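 note: cells exposed to compounds for one day before reading; 0% = median of all test compound wells on the plate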

Compound | activation
CCC(O)C1CCN(Cc2cn(-c3ccc(OC)cc3)nc2-c2cccc(F)c2)CC1 (stereo not given) | 2.63%
CCOC(=O)c1c(C)oc2ccc(OCC(=O)N(CC)CC)cc12 | 0.72%
CSCCC(NC(N)=O)C(=O)N(C)CC(=O)Nc1ccc(C)cc1 (stereo not given) | 22.6% (active)
COc1cccc2cc(/C(C)=N/NC(=O)c3ccco3)oc12 | 1.86%
O=C(c1cc(S(=O)(=O)N2CCOCC2)ccc1Cl)N1CCOCC1 | 2.72%
CCCNC(=O)c1onc(CSc2ccc(F)cc2)c1C(=O)NC(C)C | -2.47%
COc1ccccc1/C=N/Nc1nc(C)c(C(C)=O)s1 | 0.48%
COc1ccccc1N1CCN(Cc2nnnn2CCc2ccccc2)CC1 | -0.88%
CCCCc1cc(=O)oc2cc(C)cc(OCc3nn[nH]n3)c12 | 23.1% (active)
O=C(CCC(=O)c1cccs1)Nc1nc2ccccc2s1 | 0.06%
O=C(COC(=O)c1cc(S(=O)(=O)N2CCCCC2)ccc1Cl)NCc1ccco1 | 2.03%
Nc1nc(SCC(=O)Nc2ccc(Cl)cc2C(F)(F)F)n[nH]1 | 0.01%
O=C(NCc1cccc(C(F)(F)F)c1)c1cccc(S(=O)(=O)N2CCN(Cc3ccccc3)CC2)c1 | -1.01%
O=C1CCN(Cc2ccc([N+](=O)[O-])cc2)CCN1[C@H](CO)Cc1ccccc1 | -6.98%
O=C(CN1CCOCC1)Nc1c(Cl)cc(Cl)cc1Cl | -1.15%
O=S(=O)(NCc1ccccc1Br)c1ccccc1Br | 14% (active)
O=S(=O)(NCCCN1CCOCC1)c1ccc(F)c(Cl)c1 | 14.3% (active)
O=C(Nc1ccc(C(=O)O)cc1)/C(=C\c1ccccc1)NC(=O)c1ccc(Br)cc1 | 0.53%
Cc1cccc(NC(=O)Nc2nnc(-c3ccccc3)o2)c1 | -2.14%
CCN([C@H](CO)C(C)C)S(=O)(=O)c1ccccc1Br | 3.03%
CCc1ccccc1NC(=O)Cc1cn(C)c2ccccc12 | 4%
Cc1cccc(C(=O)OC(C)CN2CCCC2)c1 (stereo not given) | 2.07%
Cc1ccc(-c2cc(C(F)(F)F)n3ncc(C(=O)N4CCCCC4c4cccnc4)c3n2)cc1 (stereo not given) | 0.13%
COCCn1c(SCC(=O)N2CCCCCC2)nc2c(c1=O)SCC2 | 0.25%

Compound | activation
NC(=O)C1(Nc2ccccc2Cl)CCCC1 | -2.76%
CC(=O)C[C@@H]1OC[C@H](C)N1S(=O)(=O)c1ccc(C)cc1 | 1.64%
CCN(CC)S(=O)(=O)c1ccc(C(=O)N2CCN(C3=NS(=O)(=O)c4ccccc43)CC2)cc1 | -0.96%
Nc1ccc2c(c1)C(O)c1ccc(Cl)cc1-2 (stereo not given) | -0.84%
CCN(C(=O)CN1C(=O)/C(=C/c2ccc(F)cc2)SC1=S)C1CCS(=O)(=O)C1 (stereo not given) | 1.08%
CC(C(=O)N(C)CC(=O)Nc1ccccc1C(F)(F)F)N1C(=O)c2ccccc2C1=O (stereo not given) | 2.02%
CCOc1ccc(NC(=O)COc2ccc(S(=O)(=O)N3CCCC3)cc2)cc1 | 11.4% (active)
Clc1ccc(Nc2ncnc3c2nnn3Cc2ccccc2)cc1 | -0.95%
Nc1nc(SCC(=O)Nc2ccc(Cl)c([N+](=O)[O-])c2)n[nH]1 | 9.76% (active)
Cc1ccc(-n2c(SCC(=O)Nc3ccc4c(c3)OCO4)nnc2-c2ccccn2)cc1 | -2.71%
COc1ccc(Cn2ccc3ccc(-c4ccc5ccn(Cc6ccccc6C)c5c4)cc32)cc1 | 2.53%
O=C(CN1C(=O)COc2ccccc21)Nc1ccc(F)cc1 | 2.98%
CCOc1ccc(NC(=O)CSc2nc3ccccc3c(=O)n2Cc2cccs2)cc1 | 0.62%
Cc1nnc(SCC(=O)NNC(=O)c2ccc(Cl)cc2)n1CC1CCCO1 (stereo not given) | -0.27%
COc1ccc(N2c3ccccc3CN(Cc3ccccc3)[C@@H](C)[C@H]2Cc2ccc(-c3ccccc3)cc2)cc1 | -1.66%
COc1cc(N2C(=O)CC3(CCCC3)CC2=O)cc(OC)c1OC | 11.7% (active)
CCOc1ncccc1C(=O)N(C)CC(=O)Nc1ccc(F)cc1 | 4.43%
O=S(=O)(NCCc1ccccc1)c1ccccc1 | 0.09%
Cc1ccc(NC(=S)NCc2ccccc2Cl)c(C)c1 | 0.72%
O=C(O/N=C(/c1ccccc1)c1ccncc1)c1ccccc1[N+](=O)[O-] | -1%
CCC(C)NCCOCCOc1ccc(Br)cc1C (stereo not given) | 4.02%
O=C1CC(N2CCN(c3ccc(F)cc3)CC2)C(=O)N1c1ccccc1 (stereo not given) | 0.86%
CCC(C(=O)NCc1ccccc1)n1c(Cc2cc(F)cc(F)c2)nc2ccccc21 (stereo not given) | -1.34%
COc1cc(C(C)=O)ccc1OC(C)C(=O)Nc1ccc(S(=O)(=O)N2CCCC2)cc1 (stereo not given) | 10% (active)

Compound | activation
COCCNC(=O)C1CCN(C(=O)C2CC(=O)N(c3ccc(C)cc3)C2)CC1 (stereo not given) | 3.12%
Cc1nn(C)cc1S(=O)(=O)N1CCN(c2ccc(F)cc2)CC1 | 5.22%
O=C(Nc1cc(Cl)cc(Cl)c1)OCCN1CCCC12CCC(c1ccccc1)CC2 (stereo not given) | 1.93%
OC(c1ccc(F)cc1)c1ncc(-c2cccc(C(F)(F)F)c2)[nH]1 (stereo not given) | 1.67%
O=C(NNC(=O)c1cc(S(=O)(=O)N2CCCCC2)ccc1Cl)c1ccccc1O | 11.9% (active)
C#CCOCCOCCOCCNc1nc(N2CCOCC2)nc(N2CCN(C(=O)[C@H](Cc3ccc(O)cc3)n3cc(CCO)nn3)CC2)n1 | -0.17%
O=C(CN1CCCCC1)Nc1ccccc1C(=O)NC1CC1 | 2.49%
CCC(C)[C@H]1COCCS(=O)(=O)N1Cc1ccc(C)cc1 (stereo not given in full) | 1.12%
CCOC(=O)c1c(-c2ccccc2)oc2ccc(OCC(N)=O)cc12 | 10% (active)
CC1CCN(CCC(=O)Nc2ccccc2)CC1 | 0.42%
CCOC(=O)c1c(NC(=S)Nc2ccccc2C)sc2c1CCC2 | 1.24%
COc1c(C)cc(C(O)c2ncc(-c3cccc(C(F)(F)F)c3)[nH]2)cc1C (stereo not given) | -1.28%
CN(C)CCNC(=O)Cc1ccc([N+](=O)[O-])cc1 | 0.61%
Cc1nc2c(-c3ccc(F)cc3)c(C)nn2c(C)c1CCC(=O)N1CCN(c2ccccn2)CC1 | 1.67%
COc1cccc(/C=C2\SC(=N)N(c3ccc(F)cc3)C2=O)c1 | 3.96%
CCC(C)C(=O)Nc1cc([N+](=O)[O-])ccc1Cl (stereo not given) | 0.38%
COc1ccc(-c2ccc(Nc3ccc(S(=O)(=O)N4CCCC4)cc3)nn2)cc1OC | -5.27%
Cc1ccccc1CN1CCCCC(NC(=O)Nc2ccccc2F)C1=O (stereo not given) | -2.49%
COc1ccc(CCNC(=O)COc2ccc3c(c2)OCO3)cc1 | -1.39%
O=C1CCN(CCc2ccccc2)CCN1CCOc1ccccc1 | 0.26%
Cc1ccc(C(=O)NCCNC(=O)c2cnccn2)cc1 | -0.47%
O=C(CCc1nnc(CCCCc2ccccc2)o1)NC(c1cccnc1)C(F)(F)F (stereo not given) | -0.47%
Cn1cc(CN2CCCC(CO)C2)c(-c2ccc(Oc3ccccc3)cc2)n1 (stereo not given) | 11.1% (active)
CCOC(=O)c1cc(C(=O)Nc2ccc(S(=O)(=O)Nc3ccc(OC)cc3)cc2)nn1C | -1.23%

Compound | activation
CC(=O)NC1(c2ccc(F)cc2)CCN(C(=O)c2c(F)cccc2F)CC1 | 0.91%
CCCCOCCCNC(=O)C[C@H]1C[C@@]2(C(=O)OC)C(=C[C@H](C(C)(C)C)O[C@@H]2C)N(CCc2ccc(OC)c(OC)c2)C1=O | 14.6% (active)
N#Cc1ccc(CSc2nnc(-c3ccccn3)n2-c2ccc(Cl)cc2)cc1 | 28% (active)
O=C(NCCCNC(=O)c1ccccc1Cl)c1cnccn1 | 17.1% (active)
CCc1nn(CCCC(=O)Nc2ccc(C)c(C)c2)c(=O)c2cc3occc3n12 | -0.44%
O=C(Nc1ccccc1C(=O)N1CCCCCC1)c1ccccc1Cl | 21.4% (active)
O=C(O)C1OC(C(=O)O)C2C1C(F)(F)C2(F)F (stereo not given) | 15.5% (active)
O=C(CN1C(=O)CC(c2ccccc2)S(=O)(=O)c2ccccc21)NC1CCCC1 (stereo not given) | 4.27%
O=C1c2cccc(OCC(=O)N3N=C(c4cccs4)CC3c3ccc(F)cc3)c2CCN1Cc1ccccc1 (stereo not given) | 11.2% (active)
Cn1c(=O)c2c(ncn2CC(=O)N2CCN(c3ccccc3)CC2)n(C)c1=O | 3.74%
N#Cc1cccc(CN2CCC(=O)N(CCO)CC2)c1 | 14.7% (active)
COc1ccc(NS(=O)(=O)c2ccc(C(=O)Nc3c(C)n(C)n(-c4ccccc4)c3=O)cc2)cc1 | -1.99%
O=C(Cn1cnc2ccccc21)Nc1ccccc1-c1ccccc1 | -1.54%
CCCCN(CC)C(=O)C1CCCN(S(=O)(=O)c2cccc3nsnc23)C1 (stereo not given) | -1.18%
Cc1cccc(C)c1NC(=O)CN1C(=O)C(C)Oc2ccccc21 (stereo not given) | 15.3% (active)
Cc1nc(Nc2ccc3c(c2)OCCO3)c2nnn(Cc3ccccc3Cl)c2n1 | 11.8% (active)
CCOc1cccc(NC(=O)C2CCCN(S(=O)(=O)c3ccc(OC)cc3)C2)c1 (stereo not given) | -2.33%
CCCCCCNS(=O)(=O)c1ccccc1Br | -0.76%
CCc1ccccc1OCC(=O)Nc1ccc(C)c(S(=O)(=O)N2CCCCCC2)c1 | -2%
CC1=C(C(=O)N2CCOCC2)CC(CC(=O)NCc2cccc3ccccc23)C(=O)N1CCC1=CCCCC1 (stereo not given) | 3.82%
O=C(NC1CCCC1)C1c2ccccc2OCC(=O)N1CC(F)(F)F (stereo not given) | -1.49%
O=S(=O)(Cc1ccccc1)c1nc2ccccc2n1Cc1ccccn1 | -0.52%
FC(F)(F)c1cc(-c2ccco2)nc(N2CCOCC2)n1 | 2.59%
